One assay relates to CRL-7250. Description: Cytotoxic Profiling of Annotated Libraries Using Quantitative High-Throughput Screening (AID 1296008). For max response: % is set by controls: 0 for no effect and ±100 for the full control effect. The note with it: Five cell lines viability, CellTiter-Glo ATP luminescence, 48-72 h; max response: active compounds read low. In short, it runs like this:
(§1)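 Cytotoxicity was measured as CellTiter-Glo ATP luminescence, read after 10 min at room temperature. Compound treatment of the cells lasted 48 or 72 hr at 37 degrees Celsius in a qHTS format.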

In the next assay the test system is HEK293. The description is as above. The conditions noted are these: Five cell lines viability, CellTiter-Glo ATP luminescence, 48-72 h; max response: active compounds read low. In short, it runs like this: as §1
In general terms: Cellular ATP, detected with luciferase, serves as a proxy for viable cell number.

The test system of the next assay is HaCat. Described as above. The conditions noted are these: Five cell lines viability, CellTiter-Glo ATP luminescence, 48-72 h; max response: active compounds read low. In short, it runs like this: as §1
The next assay concerns KB-3-1. The assay is described as above. The note with it: Five cell lines viability, CellTiter-Glo ATP luminescence, 48-72 h; max response: active compounds read low. In short, it runs like this: as §1
The test system of the next assay is GB4. Description: qHTS profiling for inhibitors of Plasmodium falciparum proliferation (AID 504749). The note with it: P. falciparum in erythrocytes, SYBR Green DNA, 72 h; series mostly up to 28.7 µM. A digest of the protocol: (§2)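 Infected RBCs, 0.3% parasitemia/2.5% Hct final; cpd 72 h, 37 C, 5% CO2; lysis buffer with saponin/triton/SYBR Green I, o/n RT dark; FI 485/535; norm. to artemisinin (0.29 uM) and DMSO.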

A further assay deals with HB3. Described as above. The note with it: P. falciparum in erythrocytes, SYBR Green DNA, 72 h; series mostly up to 28.7 µM. In short, it runs like this:
as §2

The test system of another assay is ICS. The assay is described as above. The conditions noted are these: P. falciparum in erythrocytes, SYBR Green DNA, 72 h; series mostly up to 28.7 µM. A digest of the protocol: as §2
The next assay deals with JCK. Described as above. The conditions noted are these: P. falciparum in erythrocytes, SYBR Green DNA, 72 h; series mostly up to 28.7 µM. In short, it runs like this: as §2
Another assay relates to N140. The assay is described as above. The note with it: P. falciparum in erythrocytes, SYBR Green DNA, 72 h; series mostly up to 28.7 µM. In short, it runs like this: as §2
In another assay the test system is P93_24. The assay is described as above. The conditions noted are these: P. falciparum in erythrocytes, SYBR Green DNA, 72 h; series mostly up to 28.7 µM. In short, it runs like this:
as §2

In a further assay the test system is P94_40. The description is as above. The conditions noted are these: P. falciparum in erythrocytes, SYBR Green DNA, 72 h; series mostly up to 28.7 µM. A digest of the protocol:
as §2

The next assay has as its system PAD. The description is as above. The conditions noted are these: P. falciparum in erythrocytes, SYBR Green DNA, 72 h; series mostly up to 28.7 µM. In short, it runs like this: as §2
In the next assay the test system is PC15. The assay is described as above. The note with it: P. falciparum in erythrocytes, SYBR Green DNA, 72 h; series mostly up to 28.7 µM. In short, it runs like this: as §2
For a further assay, the system named is PC26. The description is as above. The note with it: P. falciparum in erythrocytes, SYBR Green DNA, 72 h; series mostly up to 28.7 µM. A digest of the protocol:
as §2

Another assay concerns PC49. Described as above. The conditions noted are these: P. falciparum in erythrocytes, SYBR Green DNA, 72 h; series mostly up to 28.7 µM. A digest of the protocol: as §2
The subject of the next assay is SC27B. The description is as above. The note with it: P. falciparum in erythrocytes, SYBR Green DNA, 72 h; series mostly up to 28.7 µM. A digest of the protocol:
as §2

Another assay deals with TAB109. The description is as above. The conditions noted are these: P. falciparum in erythrocytes, SYBR Green DNA, 72 h; series mostly up to 28.7 µM. In short, it runs like this:
as §2

The next assay has as its system TAB113. Described as above. The note with it: P. falciparum in erythrocytes, SYBR Green DNA, 72 h; series mostly up to 28.7 µM. In short, it runs like this: as §2
The subject of a further assay is TAB165. Described as above. The note with it: P. falciparum in erythrocytes, SYBR Green DNA, 72 h; series mostly up to 28.7 µM. In short, it runs like this:
as §2

The next assay relates to W2. Described as above. The note with it: P. falciparum in erythrocytes, SYBR Green DNA, 72 h; series mostly up to 28.7 µM. In short, it runs like this:
as §2

Several values for one entry are separate records, joined by “and”; a condition that tells them apart may be missing. Identical values can stand only once. Records with an inconclusive call do not appear. Where a structure was tested more than once in an assay, its records may differ in their call. Unmarked numbers belong to inactive results. Activity calls are given as the source filed them. Calls come from the whole dose curve; as a rule, active = well fitted inhibition curve with a large enough effect; inconclusive = small, poorly fitted or top-dose-only effect; inactive = flat fitted curve, though single readings scatter.
Note: nearly all actives have a fitted effect of over 60% in size.
Potency is the fitted concentration of half-maximal effect.

Turning to `CCn1c(-c2nonc2N)nc2cnc(Oc3cccc(NC(=O)c4ccc(OCCN5CCOCC5)cc4)c3)cc21`, the Potency with CRL-7250 was 20900 nM (active); in the assay with HEK293, 11800 nM (active); in the assay with KB-3-1, 5900 nM (active). In addition, the max response with HaCat is -18.5%.

For `CN[C@@H](C)C(=O)N[C@H]1CCCC[C@H]2CC[C@@H](C(=O)N[C@@H](c3ccccc3)c3cn(CCCCc4ccc(CCCCn5cc([C@@H](NC(=O)[C@@H]6CC[C@@H]7CCCC[C@H](NC(=O)[C@H](C)NC)C(=O)N76)c6ccccc6)nn5)cc4)nn3)N2C1=O`, the max response in the assay on CRL-7250 was -4.97%. Moreover, the outcome with HEK293 and in the assay with HaCat was inactive.

Consider `OC(CN1CCC(Cc2ccc(F)cc2)CC1)c1ccc(Cl)cc1` (stereo not drawn), for which the Potency was 1200 nM (active) in the assay with GB4; 8910 nM (active) with HB3; 355 nM (active) with ICS; 2000 nM (active) with JCK; 794 nM (active) with N140; 1580 nM (active) in the assay on P93_24. In addition, the Potency is 1580 nM (active) in the assay on P94_40; 631 nM (active) in the assay with PAD; 2000 nM (active) in the assay on PC15; 1510 nM (active) in the assay with PC26; 1580 nM (active) in the assay on PC49; 1580 nM (active) in the assay on SC27B. Also, the Potency with TAB109 is 1780 nM (active); with TAB113 it was 1410 nM (active); with TAB165, 1260 nM (active); with W2 it was 379 nM (active). For the same molecule, the max response was 0.243% and -6.71% in the assay with CRL-7250; -10.6% and 0.0097% with HEK293; 0.0814% in the assay on HaCat; -3.87% and 8.37% in the assay on KB-3-1. Besides, the molecule was classed as inactive with HaCat.

As for `COc1cc(Nc2ncc3c(n2)-c2ccc(Cl)cc2C(c2c(F)cccc2OC)=NC3)ccc1C(=O)O`, the Potency was 20600 nM (active) in the assay with CRL-7250, 23100 nM (active) in the assay with HEK293 and 2090 nM (active) with KB-3-1. For the same molecule, the max response in the assay with HEK293 was -33.7%.

Turning to `Cc1cc2c(F)c(Oc3ncnn4cc(OC[C@@H](C)O)c(C)c34)ccc2[nH]1`, the max response in the assay on CRL-7250 is -47.3%; in the assay with HaCat, -13.8%. The Potency with HEK293 was 3720 nM (active).

As to `NCCCC(N)(C(=O)O)C(F)F` (stereo not drawn), the Potency entry in the assay on GB4, with HB3, in the assay on ICS, with JCK, in the assay with N140 and in the assay with P93_24 was “inactive” in each case. The Potency result in the assay on P94_40, in the assay with PAD, in the assay on PC15, with PC26, with PC49 and in the assay on SC27B was “inactive” in each case. Further, the Potency entry with TAB109, in the assay with TAB113, with TAB165 and with W2 was “inactive” throughout. In addition, the max response in the assay on CRL-7250 was -1.33% and -4.78%; in the assay with HEK293, -1.85% and -25.2%; with HaCat, -8.41%; in the assay with KB-3-1, -4.94% and 7.79%. The molecule was classed as inactive in the assay with HaCat.

For the molecule `COc1ccccc1[C@H](c1cccc2ccccc12)[C@@](C)(C#N)C(=O)N1CCC(c2cccc(C(F)(F)F)c2)CC1`, the Potency with CRL-7250 is 26400 nM (active); in the assay with HEK293, 13200 nM (active). Also, the max response in the assay on HaCat was -11.9%.

For `CNC[C@H](O)c1cccc(O)c1`, the Potency result in the assay with GB4, in the assay on HB3, with ICS, in the assay on JCK, in the assay on N140 and with P93_24 was “inactive” each time. Also, the Potency result in the assay on P94_40, in the assay on PC15, in the assay with PC26, with PC49, in the assay with SC27B and in the assay on TAB109 was “inactive” each time. In addition, the Potency result with TAB113 and in the assay on TAB165 was “inactive” each time. In addition, the max response in the assay on CRL-7250 is -1.79% and -10.1%; in the assay on HEK293, 1.65% and -9.71%; with HaCat, -21.3%; in the assay on KB-3-1, 3.69%. For the same molecule, the result with HaCat and in the assay with KB-3-1 was inactive.

Turning to `O=C(c1cc(Cc2n[nH]c(=O)c3ccccc23)ccc1F)N1CCN(C(=O)C2CC2)CC1`, the Potency with CRL-7250 was 9350 nM (active). The max response is -77.6% in the assay on HEK293; -1.1% with HaCat; -21.2% and -8.64% in the assay with KB-3-1.

With `CS(=O)(=O)Oc1ccc2c(NC(N)=O)c(C(=O)c3ccc(Cl)cc3Cl)oc2c1`, the result in the assay on CRL-7250 and with HaCat was inactive. Moreover, the max response in the assay on HEK293 was 3.62%; in the assay with KB-3-1, 0.867%.

For the molecule `CCOc1ccn(-c2ccc(F)cc2)c(=O)c1C(=O)Nc1ccc(Oc2ccnc(N)c2Cl)c(F)c1`, the max response in the assay with CRL-7250 was -27.8%. Moreover, the Potency with HEK293 was 26400 nM (active); in the assay with HaCat, 23500 nM (active); in the assay on KB-3-1 it was 13200 nM (active).

For the molecule `Cc1cc(C=c2sc3nc4ccccc4n3c2=O)c(C)n1-c1ccccc1`, the max response in the assay with CRL-7250 is -1.5%; in the assay on HEK293 it was -0.0904%; in the assay on KB-3-1 it was 1.4%. In addition, the molecule was classed as inactive in the assay with HaCat.

As to `CN(C(=O)c1ccc(F)cc1C(F)(F)F)C1CCN(c2nnc(-c3ccnn3C)c3ccccc23)CC1`, the max response with CRL-7250 was -27.2% and -23.7%; in the assay on HEK293, -60.8%; with HaCat, -6.53%; with KB-3-1, -19.8%. For the same molecule, in the assay on HaCat, the molecule was called inactive.

`CC1(C)Cc2c(-c3ccccc3)c(-c3ccc(Cl)cc3)c(CC(=O)O)n2C1`: the max response is 2.44% in the assay on CRL-7250; -5.26% and -28.4% with HaCat; -7.08% in the assay on KB-3-1. Further, the Potency with HEK293 is 14600 nM (active).

Consider `O=c1[nH]cnc2[nH]ncc12`, for which the Potency entry with GB4, with HB3, with ICS, with JCK, in the assay on N140 and in the assay on P93_24 was “inactive” in each case. The Potency entry in the assay with P94_40, with PAD, in the assay with PC15, in the assay with PC26, in the assay with PC49 and in the assay on SC27B was “inactive” in each case. In addition, the Potency entry with TAB109, in the assay on TAB113, with TAB165 and in the assay with W2 was “inactive” each time. Besides, the max response in the assay on CRL-7250 is 2.71% and -1.4%; in the assay on HEK293, -10.4%; in the assay with HaCat, 0.897%; with KB-3-1, 2.11% and 5.17%. In addition, the outcome in the assay with HaCat was inactive.

As for `CC(=O)Oc1ccccc1C(=O)O`, the Potency result with GB4, in the assay on HB3, with ICS, with JCK, in the assay on N140 and in the assay on P93_24 was “inactive” in each case. Besides, the Potency result with P94_40, in the assay on PAD, in the assay on PC15, with PC49, in the assay with SC27B and in the assay with TAB109 was “inactive” throughout. Also, the Potency result in the assay on TAB113, in the assay with TAB165 and in the assay with W2 was “inactive” each time. Also, the max response was 0.351% and -4.5% in the assay on CRL-7250; 1.6% in the assay with HEK293; -12% and 2.14% with KB-3-1. Also, the call with HEK293 was inactive.

Turning to `Cc1n[nH]c(C)c1Cc1sc2c(c1C(=O)N1C[C@H](O)CO1)c(=O)n(C)c(=O)n2CC(C)C`, the max response with CRL-7250 is -7.94%; in the assay on HaCat, -3.78% and -14.4%. In addition, the Potency in the assay on HEK293 is 184 nM (active). In the assay on KB-3-1, the result was inactive.
